# Test results from PubChem BioAssay (NCATS).
# Records with an inconclusive call do not appear. Activity calls are given as the source filed them. Calls come from the whole dose curve; as a rule, active = well fitted cell-killing curve with a large enough effect; inconclusive = small, poorly fitted or top-dose-only effect, or effect the other way; inactive = flat fitted curve, though single readings scatter.
# Test system: SKOV3
# Assay: Primary qHTS to identify gynecologic anti-cancer compounds using libraries of approved drugs and bioactive compounds (AID 1345084); note: nearly all actives have a fitted effect of over 55% in size
# Settings: Gynecologic cancer cell panel viability, ATPlite luminescence, 48 h; series mostly up to 57.5 µM
# Procedure, shortened: (§1)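 Cytotoxicity screen measuring ATP content by luciferase luminescence. Each compound is applied at five concentrations for 48 h at 37 C with 5% CO2.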
# Potency is the fitted concentration of half-maximal effect.
row,SMILES,Potency
1,NC(=O)Nc1cc(-c2cccc(F)c2)sc1C(=O)N[C@H]1CCCNC1,0.631 µM (active)
2,O=C(Nc1cn[nH]c1-c1nc2ccc(CN3CCOCC3)cc2[nH]1)NC1CC1,10 µM (active)
3,Cc1ccc(C(=O)Nc2ccc(CN3CCN(C)CC3)c(C(F)(F)F)c2)cc1C#Cc1cnc2cccnn12,10 µM (active)
4,COc1cc2c(Nc3ccc(NC(=O)c4ccccc4)cc3)ncnc2cc1OCCCN1CCOCC1,11.2 µM (active)
5,CCn1nnc2c(N3CCOCC3)nc(-c3ccc(NC(=O)Nc4ccc(C(=O)N5CCN(C)CC5)cc4)cc3)nc21,0.316 µM (active)
6,Cc1nc(Nc2n[nH]c3c2CN(C(=O)N[C@H](CN(C)C)c2ccccc2)C3(C)C)c2sccc2n1,7.08 µM (active)
7,CC(C)c1nn(-c2c(Cl)cccc2Cl)c2nc(Cc3ccc(OCCO)cc3)[nH]c(=O)c12,1.41 µM (active)
8,COc1c(OCCCN2CCOCC2)ccc2c3n(c(=NC(=O)c4cnc(N)nc4)nc12)CCN3,0.0631 µM (active)
9,Nc1nc(NCCNc2ncc(-n3ccnc3)c(-c3ccc(Cl)cc3Cl)n2)ccc1[N+](=O)[O-],inactive
10,NCC(=O)Nc1ccc(-n2nc(C(F)(F)F)cc2-c2ccc3c(ccc4ccccc43)c2)cc1,inactive
11,O=C(Nc1cc(C(F)(F)F)cc(C(F)(F)F)c1)c1cc(Cl)ccc1O,3.55 µM (active)
12,O=C(Nc1nc2cccc(-c3ccc(CN4CCS(=O)(=O)CC4)cc3)n2n1)C1CC1,inactive
13,Cc1cnc(-c2cnc(NCCNc3ccc(C#N)cn3)nc2-c2ccc(Cl)cc2Cl)[nH]1,inactive

# Test system: Tov-21-G
# Assay: as above
# Settings: Gynecologic cancer cell panel viability, ATPlite luminescence, 48 h; series mostly up to 57.5 µM
# Procedure, shortened: as §1
row,SMILES,Potency
1,CC(C)c1cc(C(=O)N2Cc3ccc(CN4CCN(C)CC4)cc3C2)c(O)cc1O,0.355 µM (active)
2,OCCCNc1cc(-c2ccnc(Nc3cccc(Cl)c3)n2)ccn1,0.158 µM (active)
3,O=C(Cc1ccc(-c2ccc(OCCN3CCOCC3)cc2)cn1)NCc1ccccc1,2 µM (active)
4,O=C(Nc1cn[nH]c1-c1nc2ccc(CN3CCOCC3)cc2[nH]1)NC1CC1,2.24 µM (active)
5,O=C(Nc1ncc(-c2cc(C(F)F)nn2-c2c(Cl)cccc2Cl)s1)C1CC1,1.78 µM (active)
6,Nc1ncnc2c1c(-c1cnc3[nH]ccc3c1)nn2C1CCCC1,6.31 µM (active)
7,N#CCNC(=O)c1ccc(-c2ccnc(Nc3ccc(N4CCOCC4)cc3)n2)cc1,14.1 µM (active)
8,Cc1ccc(C(=O)Nc2ccc(CN3CCN(C)CC3)c(C(F)(F)F)c2)cc1C#Cc1cnc2cccnn12,7.08 µM (active)
9,CCn1nnc2c(N3CCOCC3)nc(-c3ccc(NC(=O)Nc4ccc(C(=O)N5CCN(C)CC5)cc4)cc3)nc21,0.224 µM (active)
10,CC[C@@]1(O)C(=O)OCc2c1cc1n(c2=O)Cc2cc3cc(O)ccc3nc2-1,3.55 µM (active)
11,CCN(CC)CCNC(=O)c1ccc2nc(-c3ccccc3)c(-c3ccc(CN4CCC(n5c(=O)[nH]c6ccccc65)CC4)cc3)nc2c1,inactive
12,CC(C)(O)CCc1ccc(OCc2cc(-c3cccc(OC(F)F)c3)c3ncccc3c2)cc1,inactive
13,Nc1nc(NCCNc2ncc(-n3ccnc3)c(-c3ccc(Cl)cc3Cl)n2)ccc1[N+](=O)[O-],inactive
14,CC(C)c1cnn2c(NCc3ccccc3)cc(N[C@@H](CO)[C@H](O)CO)nc12,1.58 µM (active)
15,CC(C)(O)c1cc2nc(-c3cnc(N)nc3)nc(N3CCOCC3)c2s1,3.16 µM (active)
16,CNC(=O)c1cc(Oc2ccc(NC(=O)Nc3cc(C(C)(C)C)nn3-c3ccc4ncccc4c3)c(F)c2)ccn1,28.2 µM (active)
17,O=C(Nc1cc(C(F)(F)F)cc(C(F)(F)F)c1)c1cc(Cl)ccc1O,8.91 µM (active)
18,Cn1cc(-c2ccncc2)c(-c2ccc(OCc3ccc4ccccc4n3)cc2)n1,inactive
19,Cc1cnc(-c2cnc(NCCNc3ccc(C#N)cn3)nc2-c2ccc(Cl)cc2Cl)[nH]1,inactive
